The list is not random: actives were taken first. Their share in the collection is about 7.9%.
KB-3-1 tox: KB-3-1 parental cell cytotoxicity; KB-3-1 viability, CellTiter-Glo ATP luminescence, 72 h; actives 1.4% (n = 400,000); Potency, µM (highest dose often 46.1 µM), most hits filed as cytotoxic; also: nearly all actives have a fitted effect of over 60% in size
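Parental KB-3-1 viability, qHTS format: 72 h compound exposure, 37 °C; CellTiter-Glo; media-only wells and DMSO plates as controls; concentration-effect fits on corrected data.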
HT1080-NT tox: kills 2HG-producing HT-1080-NT fibrosarcoma cells. actives 1.6% (n = 360,000). HT-1080-NT fibrosarcoma viability, CellTiter-Glo ATP luminescence, 48 h. Potency, µM (top dose mostly 46.1 µM), actives largely listed as cytotoxic;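 also: NT is the 2HG producing partner of a matched IDH1 knockdown line; nearly all actives have a fitted effect of over 55% in size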
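A 48-hour cytotoxicity screen used HT-1080-NT cells plated 2 hours before compound delivery. ATP-based CellTiter-Glo luminescence measured viability, normalized to DMSO and no-cell controls.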
MCF10A rerep: inducers of DNA re-replication in MCF 10A breast cells | MCF 10A DNA re-replication, Hoechst nuclear intensity, 48 h | Potency, µM (series often up to 46.1 µM), actives largely listed as activators | actives 2.9% (n = 350,000); also: nearly all actives have a fitted effect of over 50% in size
HT1080 IDH1KD tx: HT-1080 IDH1 knockdown cell toxicity (counter line). HT-1080 IDH1 knockdown viability, ATP luminescence, 48 h. Potency, µM (top dose mostly 46.1 µM), usual class: cytotoxic. actives 2% (n = 360,000). AID 686971
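CellTiter-Glo luminescence after 48 h compound exposure at 37 degrees C of IDH1-knockdown HT-1080 cells in 5% FBS RPMI. %Activity scaled between DMSO wells and cell-free media wells, with curves fitted and assigned curve classes.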
KB-V1 cytotox: kills drug-selected multidrug resistant KB-V1 cells; Potency, µM (doses to about 46.1 µM), most hits filed as cytotoxic; KB-V1 MDR cells viability, CellTiter-Glo, 72 h; actives 3.4% (n = 400,000); also: nearly all actives have a fitted effect of over 60% in size
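Cells of the MDR subline KB-V1 are plated, dosed with compound at multiple concentrations, and incubated 72 h at 37 degrees C; CellTiter-Glo is then added and luminescence read after 10 min.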
SW480 rerep: induces DNA re-replication in SW480 colon adenocarcinoma cells. actives 1.8% (n = 340,000). SW480 DNA re-replication, Hoechst DNA content imaging, 48 h. Potency, µM (series often up to 46.1 µM), actives largely listed as activators; also: nearly all actives have a fitted effect of over 55% in size
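250 cells/well; 23 nL cpd via pin tool; 48 hr, 37 C, 5% CO2; Hoechst 40 min; imager read of total nuclear intensity, ex 405/em 500-530 nm.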
Numbers stand for hits; – = inactive; ? = inconclusive; · = no result given; [ ] = another dose, or the depositor's remark. Calls follow the shape of the dose curve; as a rule, active = well fitted curve in the direction sought with a large enough effect; inconclusive = small, poorly fitted or top-dose-only effect, or another doubt; inactive = no such curve, though single readings can be large; an effect the other way counts as inactive or inconclusive.

SMILES | KB-3-1 tox | HT1080-NT tox | MCF10A rerep | HT1080 IDH1KD tx | KB-V1 cytotox | SW480 rerep
COc1ccc2[nH]c(=O)c(CN(CC3CCCO3)C(=O)Nc3ccc(F)cc3)cc2c1 (stereo not given) | 13µM | – | ? | – | 2.6µM | –
O=C(NCCc1ccc(Cl)cc1)Nc1ccc(F)cc1 | – | – | – | – | – | –
Cc1cccc(/C=C/C(=O)c2ccc(NC3=NCCCS3)cc2)c1 | ? | ? | ? | ? | ? | 9.2µM
Clc1ccc(-c2nnnn2-c2ccc(Cl)cc2)cc1 | ? | ? | – | – | – | –
COc1ccc(CNC(=O)c2ccc(-c3nc(CSc4ccc(C)cc4)c(C)o3)cc2)cc1OC | – | · | · | · | – | ·
CC(C)(C)OC(=O)N[C@@H](Cc1ccccc1)c1nnc(SCC(=O)c2ccc(Cl)cc2)o1 | – | ? | ? | ? | 16µM | ?
CCN(CC)S(=O)(=O)c1ccc(C(=O)NCCc2cc3c(OC)ccc(OC)c3[nH]c2=O)cc1 | – | – | ? | – | 7.3µM | –
Nc1nc(=S)[nH]c2n[nH]nc12 | – | · | · | · | – | ·
COc1ccc(/C=N/NC(=O)c2nc(-c3ccccc3)n(-c3ccccc3)n2)c(O)c1 | ? | ? | 7.31µM | ? | – | ?
Cc1ccc(C)c2sc(NC(=O)c3ccc(S(=O)(=O)N4CCC(C)CC4)cc3)nc12 | – | · | · | · | – | ·
O=C(/C=C/c1ccc(Br)o1)NC(c1ccccc1)c1ccccc1 | – | – | – | – | 23µM | –
Cc1cccc(Oc2cc([N+](=O)[O-])cc3c2C(=O)Nc2ccccc2O3)c1 | ? | – | ? | – | 2.59µM | –
O=C1c2cnc3nc(SCc4cccc(Cl)c4)nn3c2CC2c3ccccc3CCN12 (stereo not given) | – | – | 2.06µM | – | – | 2.59µM
COc1cccc(CNC(=O)N2CCc3c(sc4c3CCCC4)C2c2ccc(F)cc2)c1 (stereo not given) | ? | · | · | · | – | ·
CCOC(=O)Nc1cccc(OCC(=O)Nc2ccccc2OCC)c1 | – | – | – | – | 6.5µM | –
O=C(Nc1nccs1)c1ccc(Br)cc1 | – | – | – | – | – | 15µM
COc1ccc(S(=O)(=O)NCCc2csc(-c3ccc(F)cc3)n2)cc1 | ? | · | · | · | – | ·
O=C1C=C(c2cccs2)C[C@H](c2ccccc2)[C@H]1n1nnc([N+](=O)[O-])n1 | ? | ? | ? | 2.9µM | ? | ?
CCOC(=O)c1ccc(NC(=O)c2ccc(C)c(S(=O)(=O)N3CCOCC3)c2)cc1 | ? | ? | ? | ? | ? | –
CC(C)C1CC(CCNCc2ccc3c(c2)OCO3)(c2ccccc2)CCO1 (stereo not given) | ? | 18.4µM | ? | 25.9µM | ? | ?
COc1ccccc1NC(=O)C1=C(C)Nc2nc3ccccc3n2C1c1cccc(OC)c1OC (stereo not given) | – | · | · | · | – | ·
COc1ccc(/C=C2\Sc3ccc(C(=O)N4CCN(Cc5ccccc5)CC4)cc3N(C)C2=O)cc1OC | – | ? | 21µM | – | – | ?
NC(CS)C(=O)O (stereo not given) | ? | · | – | · | – | –
O=C(O)c1cc(Cl)n[nH]c1=O | – | – | · | – | – | ·
Nc1ccc(C(=O)N2N=C(c3ccccc3)CC2(O)C(F)(F)F)cc1 (stereo not given) | – | – | – | – | – | –
SMILES | KB-3-1 tox | HT1080-NT tox | MCF10A rerep | HT1080 IDH1KD tx | KB-V1 cytotox | SW480 rerep
COc1cccc(C2CC(=O)Nc3cc(C)c(C)cc32)c1 (stereo not given) | ? | ? | · | – | 20.6µM | ·
Cc1cccc(N2CCN(C(=O)CNC(=O)c3ccccc3)CC2)c1C | ? | – | – | ? | – | –
COc1ccc(N2CCC(CNC(=O)Nc3cccc(OC)c3)C2)cc1 (stereo not given) | – | – | ? | – | 20.6µM | –
NCCc1c(C(=O)O)[nH]c2ccc([N+](=O)[O-])cc12 | ? | – | – | – | 10µM | –
O=C1CC(SC(=Nc2ccccc2)Nc2ccccc2)C(=O)N1c1cccc(Cl)c1 (stereo not given) | ? | ? | – | 23.1µM | – | –
Cn1c(-c2cccc(OCc3ccccc3)c2)nc2c1c(=O)[nH]c(=O)n2Cc1ccccc1 | 15µM | – | ? | – | ? | –
CN(Cc1ccccc1)C(=S)NC(=O)c1ccc(-c2ccccc2)cc1 | – | – | – | ? | – | –
Cc1ccsc1C(=O)N/N=C/c1ccc2c(c1)OCO2 | ? | ? | – | ? | 18µM | –
CCS(=O)(=O)c1ccc(O)c(NC(=O)COc2ccccc2)c1 | – | – | – | – | – | –
CC(C)Sc1nnc([C@H](Cc2c[nH]c3ccccc23)NC(=O)OC(C)(C)C)o1 | – | – | –[0.0737 µM] | – | – | –
CN1CCN(c2nc(-c3cccc([N+](=O)[O-])c3)nc3ccccc23)CC1 | – | ? | 23µM | ? | – | 23µM
O=C1CCC2=C1C(c1ccccc1Cl)N=C(Nc1nc3ccccc3o1)N2 (stereo not given) | – | · | · | · | – | ·
CCOc1ccccc1NC(=O)c1oc2ccccc2c1NC(=O)C1CCCO1 (stereo not given) | – | – | – | – | 21µM | –
Cc1oc(-c2ccccc2F)nc1CN1CCC(C(=O)NCc2ccco2)CC1 | – | – | – | – | – | –
O=C(NCc1ccccc1)c1cccc(S(=O)(=O)NCc2ccccc2)c1 | – | – | – | – | 16µM | –
Cc1cc(Cl)ccc1OCC(=O)NCCOC(=O)Nc1sc(=S)n(C)c1C | – | – | – | ? | ? | –
N#CCSc1nc2ccccc2c(=O)n1CCCC(=O)NCc1ccco1 | – | – | – | – | ? | –
Cc1nn(C)cc1C(=O)/C=C/c1ccc([N+](=O)[O-])cc1 | ? | 23µM | ? | ? | ? | ?
Cc1c(Cl)cccc1NC(=O)C(C)n1nnc2sc3c(c2c1=O)CCCC3 (stereo not given) | – | · | · | · | – | ·
COc1ccc(Cn2c(C)nc3c(c2=O)c2nc4ccccc4nc2n3Cc2ccco2)cc1 | ? | ? | 18µM | ? | ? | 21µM
O=C(c1ccc(Cl)cc1)c1oc2ccccc2c1CS(=O)(=O)c1ccccc1 | – | – | ? | – | 6.5µM | –
Cc1ccc(COC(=O)c2ccc(-c3nnn(Cc4ccc(C)cc4)n3)cc2)cc1 | – | · | · | · | – | ·
COc1c2ccoc2cc2oc(=O)ccc12 | – | – | – | – | 26µM | –
Cc1c(CCCN)c2ccccc2n1Cc1ccccc1 | – | ? | ? | 20.6µM | ? | ?

Screening results as filed in PubChem.
